The whole screen tested about 5,500 compounds, of which about 2,000 (36%) were called active. Roughly 18% stayed inconclusive and do not appear here. Rule as the data show it: active = normalized growth mostly below about 0.91 (no sharp cut-off); inconclusive = no clear call, values can overlap the other calls; inactive = mostly above about 0.92. This is one part of the list.
Assay: chemical genetic growth profiling, strain panel (AID 1159580);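 also: tested at 20 µM; growth read once vehicle control cultures reached saturation at 30 °C; 1 = growth at the plate median or of vehicle wells; lower values mean less growth of the strain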
Conditions: growth OD

Measured: normalized growth

C[C@]12CCC3C(CC[C@]4(O)C[C@@H](O)CC[C@]34C=O)[C@@]1(O)CCC2C1=CC(=O)OC1 (stereo partly specified)
inactive: S. cerevisiae deletion strains, locus YJR066W, strain TOR1, hits give low values 0.934 | S. cerevisiae deletion strains, locus YKL009W, strain mrt4, hits give low values 0.978 | S. cerevisiae deletion strains, locus YKL068W, hits give low values 0.966 | S. cerevisiae deletion strains, locus YKL085W, strain MDH1 (second series), hits give low values 0.978 | S. cerevisiae deletion strains, locus YKL085W, strain MDH1, hits give low values 0.978 | S. cerevisiae deletion strains, locus YKL160W, strain elf1, hits give low values 0.972 | S. cerevisiae deletion strains, locus YKL190W, strain CNB1, hits give low values 0.997 | S. cerevisiae deletion strains, locus YKR001C, strain vps1, hits give low values 0.986 | S. cerevisiae deletion strains, locus YKR026C, strain gcn3, hits give low values 0.988 | S. cerevisiae deletion strains, locus YKR091W, strain srl3, hits give low values 0.981 | S. cerevisiae deletion strains, locus YLL001W, strain dnm1, hits give low values 0.975 | S. cerevisiae deletion strains, locus YLL026W, hits give low values 0.986 | S. cerevisiae deletion strains, locus YLL041C, strain sdh2, hits give low values 0.967 | S. cerevisiae deletion strains, locus YLR027C, strain aat2, hits give low values 0.958 | S. cerevisiae deletion strains, locus YLR039C, strain RIC1, hits give low values 0.975 | S. cerevisiae deletion strains, locus YLR058C, strain SHM2, hits give low values 0.989 | S. cerevisiae deletion strains, locus YLR102C, strain apc9, hits give low values 0.978 | S. cerevisiae deletion strains, locus YLR113W, strain HOG1, hits give low values 0.983 | S. cerevisiae deletion strains, locus YLR221C, strain rsa3, hits give low values 1 | S. cerevisiae deletion strains, locus YLR258W, strain gsy2, hits give low values 0.965 | S. cerevisiae deletion strains, locus YLR262C, strain YPT6 (second series), hits give low values 0.957 | S. cerevisiae deletion strains, locus YLR262C, strain YPT6, hits give low values 0.918 | S. cerevisiae deletion strains, locus YLR268W, strain sec22, hits give low values 0.979 | S. cerevisiae deletion strains, locus YLR320W, strain mms22, hits give low values 1.05 | S. cerevisiae deletion strains, locus YLR330W, strain CHS5, hits give low values 0.983 | S. cerevisiae deletion strains, locus YLR342W, strain FKS1 (second series), hits give low values 1.01 | S. cerevisiae deletion strains, locus YLR342W, strain FKS1, hits give low values 0.976 | S. cerevisiae deletion strains, locus YLR357W, strain rsc2, hits give low values 0.998 | S. cerevisiae deletion strains, locus YLR370C, strain arc18, hits give low values 0.999 | S. cerevisiae deletion strains, locus YLR371W, strain rom2, hits give low values 0.963 | S. cerevisiae deletion strains, locus YLR384C, strain iki3, hits give low values 1 | S. cerevisiae deletion strains, locus YLR418C, strain cdc73, hits give low values 0.95 | S. cerevisiae deletion strains, locus YML016C, strain PPZ1, hits give low values 0.99 | S. cerevisiae deletion strains, locus YML032C, strain rad52, hits give low values 0.976 | S. cerevisiae deletion strains, locus YML120C, strain ndi1, hits give low values 0.954 | S. cerevisiae deletion strains, locus YML124C, strain tub3, hits give low values 0.987 | S. cerevisiae deletion strains, locus YMR058W, strain fet3, hits give low values 0.969 | S. cerevisiae deletion strains, locus YMR078C, strain ctf18, hits give low values 0.965 | S. cerevisiae deletion strains, locus YMR125W, strain sto1, hits give low values 0.96 | S. cerevisiae deletion strains, locus YMR129W, hits give low values 0.982 | S. cerevisiae deletion strains, locus YMR205C, strain PFK2, hits give low values 0.881 | S. cerevisiae deletion strains, locus YMR231W, strain pep5, hits give low values 0.999 | S. cerevisiae deletion strains, locus YMR307W, strain GAS1, hits give low values 0.919 | S. cerevisiae deletion strains, locus YNL067W, strain RPL9B, hits give low values 1.01 | S. cerevisiae deletion strains, locus YNL071W, strain lat1, hits give low values 0.958 | S. cerevisiae deletion strains, locus YNL183C, strain NPR1, hits give low values 0.952 | S. cerevisiae deletion strains, locus YNL209W, strain ssb2, hits give low values 0.974 | S. cerevisiae deletion strains, locus YNL233W, strain BNI4, hits give low values 1.03 | S. cerevisiae deletion strains, locus YNL248C, strain rpa49, hits give low values 0.943 | S. cerevisiae deletion strains, locus YNL250W, strain rad50, hits give low values 0.968 | S. cerevisiae deletion strains, locus YNL271C, strain bni1, hits give low values 0.981 | S. cerevisiae deletion strains, locus YNL298W, strain CLA4, hits give low values 0.964 | S. cerevisiae deletion strains, locus YNL307C, strain MCK1, hits give low values 0.983 | S. cerevisiae deletion strains, locus YNL322C, strain KRE1 (second series), hits give low values 0.975 | S. cerevisiae deletion strains, locus YNL322C, strain KRE1, hits give low values 0.99 | S. cerevisiae deletion strains, locus YNR049C, strain mso1, hits give low values 0.971 | S. cerevisiae deletion strains, locus YNR052C, strain pop2, hits give low values 0.977 | S. cerevisiae deletion strains, locus YOL012C, strain htz1 1.05 | S. cerevisiae deletion strains, locus YOL147C, strain pex11, hits give low values 0.981 | S. cerevisiae deletion strains, locus YOR001W, strain rrp6, hits give low values 1.01 | S. cerevisiae deletion strains, locus YOR061W, strain CKA2, hits give low values 0.963 | S. cerevisiae deletion strains, locus YOR069W, strain VPS5, hits give low values 0.984 | S. cerevisiae deletion strains, locus YOR070C, strain gyp1, hits give low values 0.998 | S. cerevisiae deletion strains, locus YOR080W, strain dia2, hits give low values 0.988 | S. cerevisiae deletion strains, locus YOR083W, strain WHI5, hits give low values 0.939 | S. cerevisiae deletion strains, locus YOR106W, strain vam3, hits give low values 0.9 | S. cerevisiae deletion strains, locus YOR136W, strain idh2, hits give low values 0.981 | S. cerevisiae deletion strains, locus YOR144C, strain elg1, hits give low values 0.985 | S. cerevisiae deletion strains, locus YOR184W, strain ser1, hits give low values 0.975 | S. cerevisiae deletion strains, locus YOR231W, strain MKK1, hits give low values 1 | S. cerevisiae deletion strains, locus YOR265W, strain rbl2, hits give low values 0.975 | S. cerevisiae deletion strains, locus YOR270C, strain vph1, hits give low values 0.997 | S. cerevisiae deletion strains, locus YOR290C, strain snf2, hits give low values 0.894 | S. cerevisiae deletion strains, locus YOR316C, strain cot1, hits give low values 0.982 | S. cerevisiae deletion strains, locus YPL051W, strain arl3, hits give low values 0.995 | S. cerevisiae deletion strains, locus YPL055C, strain LGE1, hits give low values 1 | S. cerevisiae deletion strains, locus YPL078C, strain atp4, hits give low values 0.942 | S. cerevisiae deletion strains, locus YPL106C, strain sse1, hits give low values 0.871 | S. cerevisiae deletion strains, locus YPL240C, strain hsp82, hits give low values 0.988 | S. cerevisiae deletion strains, locus YPL256C, strain CLN2, hits give low values 0.974 | S. cerevisiae deletion strains, locus YPR119W, strain clb2, hits give low values 0.983 | S. cerevisiae deletion strains, locus YPR141C, strain kar3, hits give low values 0.982 | S. cerevisiae deletion strains, locus YPR163C, strain tif3, hits give low values 0.967 | S. cerevisiae deletion strains, locus YPR167C, strain met16, hits give low values 0.975 | S. cerevisiae deletion strains, strain wtn01, hits give low values 1.01 | S. cerevisiae strains, strain wild type, hits give low values 0.981
